Assay results reported in PubChem BioAssay (NCATS).
“And” between values parts separate entries of the source, which are not always exact repeats. Equal entries are not always repeated. Results filed as inconclusive are left out. The source made the active and inactive calls. Unless noted, calls come from the whole dose curve; as a rule, active = well fitted curve in the direction sought with a large enough effect; inconclusive = small, poorly fitted or top-dose-only effect, or another doubt; inactive = no such curve, though single readings can be large; an effect the other way counts as inactive or inconclusive.

Tests used:
[1] = Cell Viability - BJ (AID 421; calls by dose curve;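 note: potency is the fitted concentration of half-maximal effect; cells exposed to compound for 40 hours at 37 °C before readout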); details: BJ fibroblast viability, qHTS
In short: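 Luminescent ATP signal (CellTiter-Glo, 20 min at room temperature) served as the read-out of viable BJ cells after 40 hours of compound treatment. Responses were scaled between DMSO and 100 uM tamoxifen, and AC50 values were obtained by Hill modeling.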

[2] = Cell Viability - Jurkat (AID 426;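 active = dose-dependent loss of cell ATP signal giving a full or clear fitted curve, ranked by lower potency value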;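 note: potency is the fitted concentration of half-maximal effect; cells exposed to compound for 40 hours at 37 °C before ATP read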); details: qHTS
In short: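 Luminescent ATP read-out (CellTiter-Glo, 20 min at room temperature) after 40 hr compound exposure at 37 °C of Jurkat E6-1 cells, 5000/well. Decreased ATP taken as cytotoxicity; AC50 from standard Hill equation.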

[3] = Cell Viability - Hek293 (AID 427;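 active = compounds whose dose-response curve shows a full or clear partial loss of cell viability, called from curve shape rather than a numeric limit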;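 note: potency is the fitted concentration of half-maximal effect; cells exposed to compound for 40 hours at 37 °C before reading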); details: qHTS
In short: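 Luminescent ATP read-out (CellTiter-Glo, 20 min RT) after 40 hr compound exposure at 37 °C in complete medium. Signal normalized to DMSO (basal) and 100 uM tamoxifen (100% inhibition); concentration-response fitted with the standard Hill equation to give AC50.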

[4] = Cell Viability - MRC5 (AID 434; calls by dose curve;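 note: potency is the fitted concentration of half-maximal effect; cells exposed to compound for 40 hours at 37 °C; potency reflects cytotoxicity seen as loss of intracellular ATP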); details: MRC5 lung fibroblast viability, qHTS
In short: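 ATP luminescence read-out (CellTiter-Glo, 20 min RT) after 40 hr, 37 °C compound exposure of 1500 MRC5 cells/well. Data normalized to DMSO (basal) and 100 uM tamoxifen (100% inhibition); AC50 from standard Hill equation.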

[5] = Cell Viability - Mesenchymal (AID 546); details: mesenchymal cells viability, qHTS; series mostly up to 91.7 µM;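 note: cells exposed to compound for 40 hours before reading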
In short: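 Human renal mesenchymal cells (glomerulus-derived), 1000 cells/well, 5 hr 37 °C pre-incubation; compound 40 hr, 37 °C; CellTiter-Glo, 20 min RT; luminescence; AC50 via Hill equation.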

[6] = Cellular Toxicity (caspase-3) SHSY5Y (AID 657); details: SH-SY5Y caspase-3 activation, DMSO zero, 10 µM staurosporine = 100%; series mostly up to 91.7 µM;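 note: cells exposed to compound for 16 hours at 37 °C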
In short: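 qHTS, SH-SY5Y, 1500 cells/well, 5 h pre-incubation 37 °C; compound 16 h 37 °C; Caspase-Glo 3/7 1 h RT; luminescence. Norm.: DMSO = 0, 10 uM staurosporine = 100%. Hill fit → AC50.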

[7] = Cellular Toxicity (caspase-3) MRC-5 (AID 659); details: MRC-5 cells, luminescence, normalized: DMSO 0%, 10 µM staurosporine 100%; series mostly up to 91.7 µM
In short: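 MRC-5 fibroblasts, 1500/well; 16 h cpd, 37 °C; Caspase-Glo 3/7, 1 h RT; lumi read. Norm: DMSO = 0%, 10 uM staurosporine = 100%. Hill-fit AC50 from qHTS conc-response.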

[8] = Cellular Toxicity (caspase-3) Mesangial (AID 660); details: mesangial cells, normalized: DMSO 0%, 100 µM tamoxifen 100%; series mostly up to 91.7 µM;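 note: combined caspase 3 and 7 activity read by Caspase-Glo luminescence; cells exposed to compound for 16 h before the caspase read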
In short: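 Luminescent Caspase-Glo 3/7 readout (aminoluciferin substrate cleavage, 20 min RT) after 16 h compound exposure at 37 °C of normal human mesangial cells. Signal increase normalized between DMSO basal and 100 uM tamoxifen; Hill-equation AC50.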

[9] = Cellular Toxicity (caspase-3) SK-N-SH (AID 661); details: SK-N-SH caspase-3 activation, qHTS; series mostly up to 91.7 µM;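 note: cells exposed to compound for 16 hours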
In short: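 Luminescent Caspase-Glo 3/7 read-out after 16 hr compound exposure of SK-N-SH neuroblastoma cells at 37 °C. Signal increase normalized to DMSO (basal) and 10 uM staurosporine (100%); AC50 from Hill equation fits of qHTS concentration-response data.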

[10] = Cellular Toxicity (caspase-3) Hek293 (AID 664); details: HEK293 caspase-3 activation, DMSO = 0%, 100 µM tamoxifen = 100%; at 92.2 µM (top of the series);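 note: cells exposed to compound for 16 h at 37 °C before readout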
In short: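 Luminescent Caspase-Glo 3/7 readout (aminoluciferin release) in HEK293 cells after 16 h compound treatment, 37 °C. Normalization: DMSO = basal, 100 uM tamoxifen = 100% stimulation. Concentration-response fitted with standard Hill equation for AC50.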

[11] = Cellular Toxicity (caspase-3) N2a (AID 665); details: N2a cells, luminescence, normalized: DMSO 0%, 10 µM staurosporine 100%; series mostly up to 92.2 µM;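 note: compound exposure lasted 16 h at 37 °C before readout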
In short: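 Luminescent Caspase-Glo 3/7 readout in N2a mouse neuroblastoma cells after 16 h compound exposure at 37 °C. Signal scaled to DMSO (basal) and 10 uM staurosporine (100%). Concentration-response fitted with Hill equation for AC50.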

[12] = Cell Viability - LYMP1-002 - Assay at 16 hr (AID 948); details: LYMP1-002 lymphoblastoid cell viability; series mostly up to 92.2 µM;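 note: 0% = DMSO alone and full effect = 92 µM tetraoctylammonium bromide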
In short: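 Seed 2500 LYMP1-002 cells per well in complete medium and hold 5 hr at 37 C. Add compound across a concentration series and incubate 16 hr at 37 C. Add CellTiter-Glo, wait 30 min at room temperature, read luminescence.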

[13] = MultiTox-Fluor Cytotoxicity Assay - LYMP1-003 - Dead Cells (AID 961); details: LYMP1-003 lymphoblastoid cells, dead-cell protease fluorescence; series mostly up to 92.2 µM;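 note: 0% = DMSO and 100% = tetraoctylammonium bromide; nearly all actives have a fitted effect of over 70% in size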
In short: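 Human lymphoblastoid LYMP1-003 cells (2500/well) were treated with compounds for 16 hr at 37 C in complete medium. Dead-cell protease release was read by bis-AAF-R110 fluorescence (Ex/Em 485/520). AC50 came from Hill fits, normalized to DMSO and 15 uM tetraoctylammonium bromide.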

[14] = MultiTox-Fluor Cytotoxicity Assay - LYMP1-003 - Live Cells (AID 962); details: LYMP1-003 lymphoblastoid cells, MultiTox-Fluor live-cell protease fluorescence; series mostly up to 92.2 µM;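 note: cells exposed to compound for 16 hours at 37 °C; 0% = DMSO only and full loss = 92 µM tetraoctylammonium bromide; cytotoxic hits lower the live-cell protease signal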
In short: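 Readout: live-cell fluorescence (Ex/Em=405/510) from GF-AFC cleavage after 60 min MultiTox-Fluor reagent at room temperature. Lymphoblastoid LYMP1-003 cells, 16 hr compound treatment, 37 C. Concentration-response fitted to standard Hill equation for AC50.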

[15] = Cell Viability - LYMP1-003 - Assay at 24 hr (AID 963); details: LYMP1-003 lymphoblastoid cell viability; series mostly up to 92.2 µM;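 note: plate controls were DMSO only for no effect and tetraoctylammonium bromide positive control for full effect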
In short: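 CellTiter-Glo luminescence (intracellular ATP) read after 24 hr, 37 C compound exposure of 2500 LYMP1-003 human lymphoblastoid cells/well in complete medium; qHTS concentration series; AC50 via standard Hill equation.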

[16] = Cell Viability - LYMP2-008 (AID 980); details: LYMP2-008 lymphoblastoid cell viability, qHTS; series mostly up to 92.2 µM;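 note: cells exposed to compound for 24 h at 37 °C; % is set by controls: 0 for no effect and ±100 for the full control effect; nearly all actives have a fitted effect of over 60% in size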
In short: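 Luminescent ATP read-out (CellTiter-Glo, 30 min RT) after 24 hr compound exposure at 37 C of human lymphoblastoid cells in complete medium. Decrease in ATP taken as cytotoxicity; AC50 derived by standard Hill fit of qHTS concentration-response data.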

[17] = qHTS Assay for Identification of Small Molecule Inducers of Hypoxia Response (AID 2120; active = well fitted curve in the direction sought with a large enough effect in the signal ratio, with a control signal flat, not every such curve was filed as active; the % refers to the signal ratio; note: 0% is about no effect); details: hypoxia response reporter cells, beta-lactamase ratio readout; series mostly up to 104 µM
In short: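 Read-out: CCF4 FRET emission ratio 460nm/530nm (excitation 405nm), converted to %Activity, with AC50 fitted across a compound titration. ME-180 cells carried an HRE-driven beta-lactamase reporter; compound exposure 17 h, 37 degrees C.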

[18] = target: Peroxisome proliferator-activated receptor alpha (Homo sapiens) (UniProt Q07869); assay: qHTS assay for small molecule agonists of the peroxisome proliferator-activated receptor alpha (PPARalpha) signaling pathway (AID 651778); details: PathHunter PPARalpha complementation, chemiluminescence, 6 h; hits give high values; note: % of control where 0% means no effect
In short: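 Enzyme-fragment complementation assay in which ligand-bound PPARalpha translocates and forms an active enzyme that generates chemiluminescence. Cells were plated overnight, exposed to compound for 6 hr at 37 C, and then given detection reagent for 60 min at room temperature.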

[19] = qHTS assay for small molecule agonists of the antioxidant response element (ARE) signaling pathway measured by Nrf2-dependant transcriptional activity - cell viability counter screen (AID 720653; active = well fitted curve in the direction sought with a large enough effect in the repeat runs; an effect the other way counts as inactive or inconclusive; note: % is set by controls: 0 for no effect and ±100 for the full control effect); details: ARE-bla HepG2 viability, CellTiter-Glo ATP luminescence, 16 h; hits give low values
In short: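 ARE-bla HepG2 cells treated with compounds for 16 h at 37C; this counter screen measures viability as intracellular ATP by CellTiter-Glo luminescence after 30 min at room temperature.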

[20] = qHTS assay for cell viability of the p53RE-bla HCT-116 cell line (AID 743292); details: p53RE-bla HCT-116 viability, ATP luminescence, 16 h; series mostly up to 95 µM; note: % is set by controls: 0 for no effect and ±100 for the full control effect; nearly all actives have a fitted effect of over 55% in size
In short: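 Intracellular ATP of p53RE-bla HCT-116 cells measured by luciferase luminescence following 16 h compound incubation at 37 C; DMSO-only wells served as vehicle controls.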

Sequence of Peroxisome proliferator-activated receptor alpha (Homo sapiens) (Q07869 whole entry, looked up, the tested form may be a part): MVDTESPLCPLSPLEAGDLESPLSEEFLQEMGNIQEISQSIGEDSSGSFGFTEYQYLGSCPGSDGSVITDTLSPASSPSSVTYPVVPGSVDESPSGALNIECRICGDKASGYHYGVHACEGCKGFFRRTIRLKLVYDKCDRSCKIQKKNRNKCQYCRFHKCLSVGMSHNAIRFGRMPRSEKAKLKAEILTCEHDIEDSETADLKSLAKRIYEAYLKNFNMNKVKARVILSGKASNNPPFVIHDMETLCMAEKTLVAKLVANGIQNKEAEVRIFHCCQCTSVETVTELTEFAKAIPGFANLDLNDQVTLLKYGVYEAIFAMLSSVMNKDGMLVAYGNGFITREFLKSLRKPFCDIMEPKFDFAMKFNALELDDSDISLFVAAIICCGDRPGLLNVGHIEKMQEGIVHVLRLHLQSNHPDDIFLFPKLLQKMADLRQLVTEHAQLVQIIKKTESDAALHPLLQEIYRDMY

CC(C#N)CCC#N (stereo not given)
inactive: Potency [1] > 92 µM | Potency [2] > 92 µM | Potency [3] > 92 µM | Potency [4] > 92 µM | Potency [5] | outcome [6] | outcome [7] | outcome [8] | Potency [9] | caspase-3 activation [10] 0.584% | outcome [11] | outcome [12] | Potency [13] | outcome [14] | outcome [15] | Potency [16] | Potency [17] | max response [18] -3.28% | max response [19] 0.528% | Potency [20]

CCN(CC)CCO
inactive: Potency [1] > 92 µM | Potency [2] > 92 µM | Potency [3] > 92 µM | Potency [4] > 92 µM | Potency [5] | outcome [6] | outcome [7] | outcome [8] | Potency [9] | caspase-3 activation [10] 4.32% | outcome [11] | outcome [12] | Potency [13] | outcome [14] | outcome [15] | Potency [16] | Potency [17] | max response [18] -3.44% | max response [19] -6.79% | Potency [20]

CCOC(=O)CC(SP(=O)(OC)OC)C(=O)OCC (stereo not given)
inactive: Potency [1] > 92 µM | Potency [2] > 92 µM | Potency [3] > 92 µM | Potency [4] > 92 µM | Potency [5] | outcome [6] | outcome [7] | outcome [8] | Potency [9] | caspase-3 activation [10] 1.27% | outcome [11] | outcome [12] | Potency [13] | outcome [14] | outcome [15] | Potency [16] | Potency [17] | max response [18] -2.03% and -3.38% | max response [19] 0.403% and 18.9% | Potency [20]

Cc1ccc(N)c(C)c1
inactive: Potency [1] > 92 µM | Potency [2] > 92 µM | Potency [3] > 92 µM | Potency [4] > 92 µM | Potency [5] | outcome [6] | outcome [7] | outcome [8] | Potency [9] | caspase-3 activation [10] 1.54% | outcome [11] | outcome [12] | Potency [13] | outcome [14] | outcome [15] | Potency [16] | Potency [17] | max response [18] -4.17% | max response [19] -6.08% | Potency [20]

OCCBr
inactive: Potency [1] > 92 µM | Potency [2] > 92 µM | Potency [3] > 92 µM | Potency [4] > 92 µM | Potency [5] | outcome [6] | outcome [7] | outcome [8] | Potency [9] | caspase-3 activation [10] 0.017% | outcome [11] | outcome [12] | Potency [13] | outcome [14] | outcome [15] | Potency [16] | Potency [17] | max response [18] 2.96% | max response [19] 1.65% | Potency [20]

CCCCC#N
inactive: Potency [1] > 92 µM | Potency [2] > 92 µM | Potency [3] > 92 µM | Potency [4] > 92 µM | Potency [5] | outcome [6] | outcome [7] | outcome [8] | Potency [9] | caspase-3 activation [10] -1.9% | outcome [11] | outcome [12] | Potency [13] | outcome [14] | outcome [15] | Potency [16] | Potency [17] | max response [18] -3.73% | max response [19] -5.38% | Potency [20]

CC(C)[C@]12CC(=O)[C@H](C)[C@H]1C2
inactive: Potency [1] > 92 µM | Potency [2] > 92 µM | Potency [3] > 92 µM | Potency [4] > 92 µM | Potency [5] | outcome [6] | outcome [7] | outcome [8] | Potency [9] | caspase-3 activation [10] -0.456% | outcome [11] | outcome [12] | Potency [13] | outcome [14] | outcome [15] | Potency [16] | Potency [17] | max response [18] 5.79% and -0.343% | max response [19] -4.23% and -2.13% | Potency [20]

CCOP(=O)(OCC)OCC
inactive: Potency [1] > 92 µM | Potency [2] > 92 µM | Potency [3] > 92 µM | Potency [4] > 92 µM | Potency [5] | outcome [6] | outcome [7] | outcome [8] | Potency [9] | caspase-3 activation [10] 0.845% | outcome [11] | outcome [12] | Potency [13] | outcome [14] | outcome [15] | Potency [16] | Potency [17] | max response [18] 0.636% and -0.566% | max response [19] -1.09% and -8.89% | Potency [20]

COC(=O)Nc1cccc(OC(=O)Nc2cccc(C)c2)c1
inactive: Potency [1] > 92 µM | Potency [2] > 92 µM | Potency [3] > 92 µM | Potency [4] > 92 µM | Potency [5] | outcome [6] | outcome [7] | outcome [8] | Potency [9] | caspase-3 activation [10] 0.0585% | outcome [11] | outcome [12] | Potency [13] | outcome [14] | outcome [15] | Potency [16] | Potency [17] | max response [18] -6.94% | max response [19] -11.1% | Potency [20]

CCCCOCC1CO1 (stereo not given)
inactive: Potency [1] > 92 µM | Potency [2] > 92 µM | Potency [3] > 92 µM | Potency [4] > 92 µM | Potency [5] | outcome [6] | outcome [7] | outcome [8] | Potency [9] | caspase-3 activation [10] 3.87% | outcome [11] | outcome [12] | Potency [13] | outcome [14] | outcome [15] | Potency [16] | Potency [17] | max response [18] -2.14% | max response [19] -2.9% | Potency [20]

OCC(Cl)CCl (stereo not given)
inactive: Potency [1] > 92 µM | Potency [2] > 92 µM | Potency [3] > 92 µM | Potency [4] > 92 µM | Potency [5] | outcome [6] | outcome [7] | outcome [8] | Potency [9] | caspase-3 activation [10] 1.15% | outcome [11] | outcome [12] | Potency [13] | outcome [14] | outcome [15] | Potency [16] | Potency [17] | max response [18] 0.308% | max response [19] -10.2% | Potency [20]
